G9a inh: blocks human histone lysine methyltransferase G9a; G9a H3K9 monomethylation, AlphaScreen, 2 h; Q96KQ7; Potency, µM (titrated, usually from 102 µM), hits mostly inhibitors; 350,000 tested, 8.8% active; also: nearly all actives have a fitted effect of over 75% in size
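Signal arises when biotinylated H3K9 peptide, once monomethylated, bridges streptavidin donor and antibody-captured acceptor beads. Enzyme at 20 nM was preincubated 15 min with test compounds; peptide 500 nM and SAM 20 uM then reacted for 2 h.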
PLK1 PBD block: PLK1 (human) polo-box domain binding inhibition; P53350; Plk1 PBD binding of FITC phosphopeptide, fluorescence polarization; Potency, µM, most hits filed as inhibitors; 360,000 tested, 2.8% active; AID 720504; also: series mostly up to about 57 µM; nearly all actives have a fitted effect of over 65% in size
JMJD2A Tudor inh: blocks the human JMJD2A Tudor domain; O75164; AlphaScreen JMJD2A-Tudor / H3K4me3 peptide binding; Potency, µM (series often up to 114 µM), hits mostly inhibitors; 390,000 tested, 4.4% active; AID 504339; also: nearly all actives have a fitted effect of over 50% in size
BAZ2B inh: BAZ2B (human) inhibition; AlphaScreen BAZ2B-H3K14Ac peptide displacement; 360,000 tested, 4.4% active; Q9UIF8; Potency, µM (series often up to 114 µM), most hits filed as inhibitors; also: nearly all actives have a fitted effect of over 60% in size
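Inhibition is scored as reduced AlphaScreen emission. The BAZ2B/b-H3(5-23)K14Ac complex (50 nM each) in PBS pH 7.4, 0.01% Tween-20 meets compound (up to 110 uM) for 30 min at RT before bead addition.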
HP1b chromo inh: HP1-beta chromodomain-methylated histone interaction inhibition | P83916 | AlphaScreen HP1-beta / biotin-H3K9me3 peptide binding | Potency, µM (top dose mostly 114 µM), most hits filed as inhibitors | 390,000 tested, 0.56% active | AID 540317; also: nearly all actives have a fitted effect of over 70% in size
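AlphaScreen: HP1-beta (50 nM) preformed 30 min with biotin-H3(1-18)K9me3 peptide (50 nM) in PBS pH 7.4, 0.01% Tween-20. Compound added for 30 min at RT, then streptavidin donor/nickel chelate acceptor beads (10 ug/mL) for 30 min.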
VDR inhibitor: inhibitors of human vitamin D receptor; P11473; VDR-SRC2-3 peptide fluorescence polarization, 2 h; Potency, µM, hits mostly inhibitors; 400,000 tested, 0.93% active; AID 504847
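Fluorescence polarization assay of small-molecule disruption of VDR binding to coregulator peptide SRC2-3. Compounds and controls pin-transferred, then read after 2 h incubation at ambient room temperature.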
A number is an active result; . = inactive; ? = inconclusive; / = no result shown; [ ] = dose if it differs, or a comment. Sampled rows, rich in hits. Any-hit rate of the full collection: about 11%. Calls follow the shape of the dose curve; as a rule, active = well fitted curve in the direction sought with a large enough effect; inconclusive = small, poorly fitted or top-dose-only effect, or another doubt; inactive = no such curve, though single readings can be large; an effect the other way counts as inactive or inconclusive.

SMILES	G9a inh	PLK1 PBD block	JMJD2A Tudor inh	BAZ2B inh	HP1b chromo inh	VDR inhibitor
O=C(c1ccccc1)C(Sc1ncn[nH]1)c1ccccc1 (stereo unspecified)	5.6µM	?	79µM	.	.	.
Cc1cc(=O)[nH]c(-n2[nH]c(C)cc2=O)n1	.[0.0925 µM]	.	45µM	11µM	.	.
CCOC(=O)CSc1nc2c([nH]c3ccccc32)c(=O)n1-c1ccc(OC)cc1	.	/	20µM	.	.	.
Cc1cccc(Nc2cc(C)nc3ccccc23)c1	/	.	.	.	.	.
CCOc1ccc(NC(=O)c2nn(C)c3c2COc2ccccc2-3)cc1	?	/	.	.	.	.
O=C(CN1CCN(c2ccc(O)cc2)CC1)N(C1CC1)C1CCS(=O)(=O)C1 (stereo unspecified)	.[2.33 µM]	.	79µM	.	?	.
COC(=O)c1ccc(-n2nnnc2SC)cc1	10µM	21µM	.	.	.	.
CCCOc1ccc(CNC(=O)c2ccc(C)c(-n3c(C)nc4cccnc43)c2)cc1	.	/	.	.	.	.
Cc1ccc(OCCSc2nc3ccc(NC(=O)c4ccc(F)cc4)cc3s2)cc1	.	/	.	.	.	.
COc1ccc(OC)c(NC(=O)N2CCc3ccccc3C2)c1	.	.	.	.	.	.
O=C(CSc1ncnc2sc3c(c12)CCC3)Nc1ccccc1C(=O)O	.[12.7 µM]	.	.	.	.	.
COc1ccc(/C=C2\CCc3ccccc3C2=O)cc1O	79µM	.	?	?	.	.
CCCCOP(=O)(OCCCC)C1(NS(=O)(=O)c2ccccc2)C=CC(=O)c2ccccc21 (stereo unspecified)	1.8µM	.	?	.	?	.
CC1C/C(=C/c2ccccn2)C(=O)/C(=C/c2ccccn2)C1 (stereo unspecified)	50µM	?	.	?	.	28µM
Cc1ccc(-c2n[nH]c(=S)n2/N=C\c2ccco2)cc1	0.89µM	.	25µM	.	.	.
S=C(N/N=C/c1ccc(Cl)cc1)N1CCOCC1	?	.	.	?	.	.
C[C@]12c3[nH]c4ccccc4c3CCN1C(=O)C(CC(=O)NCCN1CCOCC1)C[C@@H]2C(=O)N1CCOCC1 (stereo partly specified)	/	.	.	/	.	.
O=C(Cc1cccs1)Nc1nnc(CCc2ccccc2)s1	.[12.7 µM]	.	?	.	.	.
CCOc1ccc(NCC(=O)c2ccc(C)cc2)cc1	.	.	?	35.5µM	.	.
CC(C(=O)NC1CCCC1)n1c(-c2ccncc2)nc2ccccc21 (stereo unspecified)	/	.	/	/	/	/
C=C1c2ccccc2NC(=O)N1c1ccc(OC)cc1	20µM	.	.	.	.	.
CCc1ccc(-c2nc3c(=O)n(C)c(=O)nc-3n(CC)n2)cc1	/	/	.	/	.	?
Cc1cc(C)cc(N(CC(=O)Nc2ccc(C(F)(F)F)cc2)S(=O)(=O)c2c(C)[nH]c(=O)[nH]c2=O)c1	25µM	.	.	.	.	.
COC(=O)c1sccc1NC(=S)Nc1cc(C)cc(C)c1	.	.	.	.	.	.
CCOc1ccc(-c2nn[nH]n2)cc1	.[2.33 µM]	26.7µM	50.1µM	?	.	?
SMILES	G9a inh	PLK1 PBD block	JMJD2A Tudor inh	BAZ2B inh	HP1b chromo inh	VDR inhibitor
CCCCCCCC1CC(/C(C)=N/NC(N)=O)OC1=O (stereo unspecified)	.	12µM	40µM	.	.	45µM
N=C1/C(=C/c2ccc(OCc3ccccc3)cc2)C(=O)N=C2SC(CC(=O)N3CCOCC3)=NN12	?	?	?	?	.	.
CCNC(=O)c1ccccc1-c1nc(-c2ccccc2OC)no1	.	.	.	.	.	.
COc1ccc(C2=NN(c3ccccc3)C(=O)/C2=C\c2ccc(O)c(OC)c2)cc1	15.8µM	?	15.8µM	25.1µM	15.8µM	.
Clc1ccccc1C(c1ccccc1)(c1ccccc1)n1ccnc1	.	.	28µM	22µM	.	?
O=c1[nH]c(-c2ccc(-c3cccc(Cl)c3)o2)nc2ccccc12	/	/	?	/	.	.
Cc1nn(-c2ccccc2)c(Cl)c1C1C(C#N)=C(N)Oc2n[nH]c(C)c21 (stereo unspecified)	?	24µM	.[11.4 µM]	.	.	.
CCc1ccc(-c2nc(CS(=O)CC(=O)NCc3ccc4c(c3)OCO4)c(C)o2)cc1 (stereo unspecified)	40µM	?	.	.	.	.
O=C(CN(c1ccc(Cl)cc1)S(=O)(=O)c1ccc(Cl)c([N+](=O)[O-])c1)NCCc1ccccc1	50.1µM	.	.	.	.	.
CCOC(=O)c1cccc(NC(=O)c2cc(C)nc3c2c(C)nn3-c2ccc(C)cc2)c1	.	/	.	.	.	.
COC(=O)C1=C(C)N(Cc2ccc(C)cc2)C(=O)C1	.	.	.	.	.	.
Cc1nc(C)c(C(=O)N(c2ccc(F)cc2)C(C(=O)NCC2CCCO2)c2ccccc2)s1 (stereo unspecified)	.	?	.	.	.	?
COc1ccccc1CC(=O)Nc1ccc(S(=O)(=O)N2CCCCC2)cc1	?	.	.	.	.	.
Oc1ccccc1-c1nc(NCC2CCCO2)c2ccccc2n1 (stereo unspecified)	.	.	.	.	.	.
O=C(COc1ccc(Cl)cc1)Nc1ccccc1Cl	/	.	.	.	.	.
COc1ccc(-c2nc(NC(C)=O)sc2-c2ccc(OC)cc2)cc1	?	.	.	.	.	.
CN(C)S(=O)(=O)c1ccc(C(=O)NCc2ccco2)cc1	.	.	.	.	.	.
O=C(CCNS(=O)(=O)c1ccc2c(c1)CCCC(=O)N2)NCc1ccc(Cl)cc1	.	/	.	.	.	.
O=C(Nc1ccc(-c2csc(Nc3ccc(Cl)cc3)n2)cc1)c1ccccc1	/	.	.	/	.	.
CCCC(=O)Nc1ccc(N2CCN(C(=O)CCC)CC2)cc1	50µM	.	.	.	.	.
O=C(Nc1ccccc1)NC1(C(=O)NCCCN2CCOCC2)CCCCC1	.	.	.	.	.	.
O=C(O)/C=C/C(=O)Nc1ccc(Oc2ccc(NC(=O)/C=C/C(=O)O)cc2)cc1	?	/	/	50.1µM	/	/
CC(=O)Nc1cncc(-c2ccccc2F)n1	/	.	/	/	/	/
C[C@@H]1NC(=O)c2cc([N+](=O)[O-])cc(I)c2NCC[C@@H](C(N)=O)NC(=O)[C@H](CC(N)=O)NC1=O	22.4µM	.	.	.	.	.
CCOC(=O)c1cc(-c2ccco2)nc2c1c(C)nn2CCC#N	11µM	.	.	.	.	.
